Assay results as given in a collection of fitness landscapes (doi:10.1016/j.celrep.2020.107928).
In all, about 81,000 sequences were measured (“one-hybrid fitness for binding NBS DNA”: median about -0.1, highest 2% from about 0.36 on). This is one part of a sample in which the highest values are shown more often than they occur.

B1: Caulobacter ParB omega fusion; a variant is named by its letters at X, in order, B8GW30 (parent)
chain: MESVVVGEPGMSEGRRGLGRGLSALLGEVDAAPAQAPGEQLGGSREAPIEILQRNPDQPRRTFREEDLEDLSNSIREKGVLQPILVRPSPDTAGEYQIVAGERAWRAAQRAGLKTVPIMVRELDDLAVLEIGIIENVQRADLNVLEEALSYKVLMEKFERTQENIAQTIGKSXSHVANXMRLLXLPDEVQSYLVSGELTAXHARAIAAAADPVALAKQIIEGGLSVRETEALARKAPNLSAGKSKGGRPPRVKDTDTQALESDLSSVLGLDVSIDHRGSTGTLTITYATLEQLDDLCNRLTRGI

Variants of: B1
Experiment: one-hybrid fitness for binding NBS DNA (the Noc-binding site; scaled: cognate 1, non-cognate 0); higher = stronger binding
Settings: with NBS DNA site
Outline: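 In E. coli USO, a HIS3 reporter with its site placed 19 bp from the promoter was used to select Caulobacter ParB variants randomised at four specificity codons. Growth lasted 48 hours at 37°C on histidine-free M9 containing 0.1 mM IPTG and 5 mM 3-AT. Fitness was taken as the log change in variant-to-wild-type read ratio from Illumina sequencing of pre- and post-selection plasmids, rescaled between the non-cognate and cognate sites.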

one-hybrid fitness for binding NBS DNA, 0.55:
QMQR

one-hybrid fitness for binding NBS DNA, 0.591:
QMGR

one-hybrid fitness for binding NBS DNA, 0.398:
QMIR

one-hybrid fitness for binding NBS DNA, 0.454:
RLTT

one-hybrid fitness for binding NBS DNA, 0.666:
RKTT

one-hybrid fitness for binding NBS DNA, 0.284:
QMNH

one-hybrid fitness for binding NBS DNA, 0.324:
QMER

one-hybrid fitness for binding NBS DNA, 0.434:
RMTT

one-hybrid fitness for binding NBS DNA, 0.228:
QISS

one-hybrid fitness for binding NBS DNA, 0.44:
QPSR

one-hybrid fitness for binding NBS DNA, 0.518:
RCTT

one-hybrid fitness for binding NBS DNA, 0.403:
QMDR

one-hybrid fitness for binding NBS DNA, 0.526:
QSSR

one-hybrid fitness for binding NBS DNA, 0.229:
QWSR

one-hybrid fitness for binding NBS DNA, 0.507:
QMYR

one-hybrid fitness for binding NBS DNA, 0.557:
QMSR

one-hybrid fitness for binding NBS DNA, 0.65:
QKSR

one-hybrid fitness for binding NBS DNA, 0.269:
RFTT

one-hybrid fitness for binding NBS DNA, 0.694:
RRPT

one-hybrid fitness for binding NBS DNA, 0.243:
RRTQ

one-hybrid fitness for binding NBS DNA, 0.786:
QTSR

one-hybrid fitness for binding NBS DNA, 0.716:
RRTT

one-hybrid fitness for binding NBS DNA, 0.482:
QASR

one-hybrid fitness for binding NBS DNA, 0.788:
RRIT

one-hybrid fitness for binding NBS DNA, 0.365:
QQPR

one-hybrid fitness for binding NBS DNA, 0.386:
QISR

one-hybrid fitness for binding NBS DNA, 0.543:
RTTT

one-hybrid fitness for binding NBS DNA, 0.323:
QMPR

one-hybrid fitness for binding NBS DNA, 0.321:
QTSH

one-hybrid fitness for binding NBS DNA, ≤ 0.2:
QQPP
QQIC
QQPN
QQIY
IMNC
QCIE
GPNL
RCPT
RRIP
RPPT
QIKI
GQNR
PQLG
NMRR
QMHP
QMQN
DMRR
QMQD
QMYF
QMHN
YCIR
PWLA
PATL
QMDF
QMNN
QMGC
QMDD
QMIP
KASM
RNWE
WRSG
HNPS
AKVR
ERAT
FHRT
HTGY
KAEC
QAVP
CWTT
THIP
NAAC
FHTW
GAEY
QSSD
QKSN
QKSD
QHSD
QHSN
QISP
QSSP
RKLW
VHYS
PGDT
KQTL
HGQT
APTM
HNIL
QGSR
QASH
QASP
QPSH
QPSP
QTSD
RVGY
YYRE
EWTK
SFAV
RSFI
ETCC
HGGG
QTAK
QMSN
QMSD
KFFY
TGSL
HQMR
YVSG
IRIE
RTTD
RPTT
RTTN
RHTH
RHTD
QQII
KSMI
KVWM
KATR
ALTC
AHCL
HGAA
HRGN
REMS
CAHR
LWHP
QELW
YGQC
WRES
YVSL
HMQS
LYTW
RLTN
RMTK
RKTP
RETT
RGTT
RMTL
RLTD
DHNC
YATH
QISK
CLVT
DRWC

one-hybrid fitness for binding NBS DNA, 0.51:
QHSR

one-hybrid fitness for binding NBS DNA, 0.221:
QMGK

one-hybrid fitness for binding NBS DNA, 0.637:
QMNR

one-hybrid fitness for binding NBS DNA, 0.331:
RRTG

one-hybrid fitness for binding NBS DNA, 1.02:
QMRR

one-hybrid fitness for binding NBS DNA, 0.427:
RHTT

one-hybrid fitness for binding NBS DNA, 0.426:
RSTT

one-hybrid fitness for binding NBS DNA, 0.647:
QMHR

one-hybrid fitness for binding NBS DNA, 0.614:
QCSR

one-hybrid fitness for binding NBS DNA, 0.275:
RKTC

one-hybrid fitness for binding NBS DNA, 0.435:
QQIR

one-hybrid fitness for binding NBS DNA, 0.289:
RCIT
